Bioassay records: PubChem BioAssay, National Center for Advancing Translational Sciences (NCATS)
AmpC detergent = blocks E. coli AmpC beta-lactamase in detergent assay | P00811 | 370,000 tested, 0.041% active | Potency, µM (highest dose often 114 µM), most hits filed as inhibitors | AmpC hydrolysis of nitrocefin, absorbance 480 nm, 0.01% Triton; further: nearly all actives have a fitted effect of over 25% in size
Target sequence (P00811 whole entry, looked up): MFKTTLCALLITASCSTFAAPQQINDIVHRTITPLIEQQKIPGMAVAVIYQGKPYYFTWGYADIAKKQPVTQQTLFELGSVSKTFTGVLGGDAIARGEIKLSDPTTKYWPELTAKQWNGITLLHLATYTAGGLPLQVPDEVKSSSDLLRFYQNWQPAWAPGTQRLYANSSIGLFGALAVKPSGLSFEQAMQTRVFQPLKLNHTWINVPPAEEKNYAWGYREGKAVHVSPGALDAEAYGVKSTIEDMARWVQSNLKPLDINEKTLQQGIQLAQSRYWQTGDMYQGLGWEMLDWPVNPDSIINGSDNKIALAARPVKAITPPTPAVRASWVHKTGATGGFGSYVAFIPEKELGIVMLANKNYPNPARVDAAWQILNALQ
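20 mM phosphate pH 7.0 + 0.01% (detergent screen) or 0.0001% Triton X-100; 5.3 nM AmpC reagent; cpd preinc 15 min RT; nitrocefin (800 uM stock) to start; A480 q20 s × 4 min; Activity was normalised to no-enzyme and no-compound control wells.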
Pf growth 96h = P. falciparum growth inhibition at 96 hours. 320,000 tested, 6.9% active. P. falciparum luciferase reporter growth, 96 h. Potency, µM (top dose mostly 28.7 µM), usual class: inhibitors
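Infected RBCs, 2% Hct / 0.05% parasitemia final; luciferase-reporter P. falciparum; cpd 96 h, 37 C, 5% CO2; luciferase detection reagent; luminescence.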
Sm TGR block = S. mansoni TGR enzyme inhibition; Q962Y6; purified TGR, DTNB reduction, TNB absorbance 405 nm; AID 485364; Potency, µM (highest dose often 114 µM), hits mostly inhibitors; 360,000 tested, 3% active; further: nearly all actives have a fitted effect of over 60% in size
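First, TGR (20 nM dispensed) and NADPH were mixed with compound. Second, a 15 min room-temperature incubation followed. Third, further NADPH and then DTNB were added to start the reaction. Finally, TNB absorbance was monitored kinetically.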
AmpC no deterg = inhibitors of E. coli AmpC beta-lactamase without detergent; AmpC nitrocefin hydrolysis, absorbance 480 nm, 0.0001% Triton; Potency, µM (top dose mostly 57.1 µM), actives largely listed as inhibitors; 330,000 tested, 0.52% active; AID 485341; further: nearly all actives have a fitted effect of over 20% in size
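20 mM phosphate pH 7.0 + 0.01% (detergent screen) or 0.0001% Triton X-100; 5.3 nM AmpC reagent; cpd preinc 15 min RT; nitrocefin (800 uM stock) to start; A480 q20 s × 4 min; Activity was normalised to no-enzyme and no-compound control wells.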
SARS PLP yeast = SARS-CoV PLP inhibition in yeast; 330,000 tested, 0.19% active; S. cerevisiae expressing SARS-CoV PLpro, growth rescue; AID 485353; Potency, µM (series often up to 32.9 µM), most hits filed as activators; calls by dose curve; further: nearly all actives have a fitted effect of over 55% in size
Pf growth 48h = P. falciparum growth inhibition at 48 hours (one generation); P. falciparum luciferase growth in erythrocytes, 48 h; Potency, µM (top dose mostly 28.7 µM), usual class: inhibitors; 310,000 tested, 5.9% active; AID 504832
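Growth was read as firefly luciferase luminescence after a 48 h, 37 C, 5% CO2 exposure of compounds to reporter-bearing P. falciparum cultures (0.1% parasitemia, 2% hematocrit final) in Albumax-supplemented RPMI 1640.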
A number is an active result; i = inactive; ? = inconclusive; nt = not tested or not shown; [ ] = another dose, or the depositor's remark. Most compounds without a hit are left out; they make up all but 12% or so of the library. Unless noted, the call rests on the fitted dose curve; in most records, active means well fitted curve in the direction sought with a large enough effect; inconclusive means small, poorly fitted or top-dose-only effect, or another doubt; inactive means no such curve, though single readings can be large; an effect the other way counts as inactive or inconclusive.

SMILES | AmpC detergent | Pf growth 96h | Sm TGR block | AmpC no deterg | SARS PLP yeast | Pf growth 48h
COC(=O)C1=C(c2ccc3ccccc3c2)C[C@@H]2CC[C@H]1N2C(=O)NCc1ccc(F)cc1 | i | ? | i | i | i | 8.3µM
Cc1ccc(CCNC(=O)CN2C(=O)COc3ccc(S(=O)(=O)N4CCCCCC4)cc32)cc1 | i | nt | i | nt | nt | nt
CC1CC(C)CN(Cc2nc(N)nc(Nc3ccc4ccccc4c3)n2)C1 (configuration not stated) | i | nt | i | i | i | 12µM
O=C(COc1ccc(Br)cc1)Nc1ccc2c(c1)C(=O)NC2=O | i | i | i | i | i | i
CN(C)/C=C/C(=O)/C=C/c1cn(-c2ncc(C(F)(F)F)cc2Cl)c2ccccc12 | i | ? | i | i | i | 13.1µM
COc1ccc(-c2nn(C)c3sc(C(=O)Nc4cccc(F)c4)cc23)cc1OC | i | nt | i | nt | nt | nt
O=C(CCC1CCCN(C(=O)CCC(F)(F)F)C1)NCc1ccc(F)c(F)c1 (configuration not stated) | i | i | i | i | i | i
Nc1c(C(=O)Nc2ccc(S(=O)(=O)N3CCCC3)cc2)sc2nc3ccc(OC(F)(F)F)cc3cc12 | i | i | i | i | i | 10µM
COc1ccc2c(C)c(Cc3ccccc3)c(=O)oc2c1OC | i | i | i | i | i | 12µM
CCC(=O)c1ccc(OCC(O)CNCCc2ccc(Cl)cc2)cc1 (configuration not stated) | i | ? | i | i | i | 12µM
CCOc1ccccc1NS(=O)(=O)c1ccc2oc(=O)ccc2c1 | ? | i | i | i | i | i
COC(=O)CSc1nc2sc3c(c2c(=O)n1C1CCCCC1)CCN(C)C3 | i | i | ? | i | i | nt
Cc1csc(N2CCN(c3cc4c(cc3Cl)nc(-c3ccncc3)n4CCCN3CCCC3)CC2)n1 | i | 3.7µM | i | i | i | ?
C=CCc1ccc(OC)cc1 | i | i | i | i | i | i
CCOC(=O)CSc1nc2sc3c(c2c(=O)n1-c1ccccc1)CCN(C(C)C)C3 | i | 0.83µM | ? | i | i | i[0.00184 µM]
COc1ccc(-n2nnc3c(SCC(=O)Nc4ccc5c(c4)OCCO5)ncnc32)cc1 | i | nt | i | i | i | i
COc1ccccc1C(=O)N/C(=C\c1ccccc1)C(=O)NC(Cc1ccccc1)C(=O)O (configuration not stated) | i | i | i | i | i | i
Cc1ccc(CNC(=O)C2CC3Cn4c(nc5cc(C)c(C)cc54)C3N2C)o1 (configuration not stated) | i | i | i | i | i | i
O=C1C=CC(=O)N1c1ccc(O)cc1 | i | i | 0.89µM | i | i | i
O=C1CCCc2sc3c(c2N1)CCCCC3 | i | i | i | i | i | i
CCN(CC)CCNc1ncnc2c1sc1nc(N3CCOCC3)c3c(c12)CCCC3 | i | ? | i | i | i | 9.28µM
Cc1cnc(=O)[nH]c1SCc1ccccc1F | ? | i | i | i | i | i
CC(C)(C)n1nnnc1C(c1cccnc1)N(Cc1ccccc1)Cc1ccco1 (configuration not stated) | i | 1.9µM | i | i | i | 2.9µM
COCc1cc(CN(C)C(=O)c2oc3c(F)cccc3c2C)[nH]n1 | i | 13.1µM | i | i | i | i
Cc1cc(C)c2c(-n3cccc3)c(C(=O)NCCc3ccc(Cl)cc3)sc2n1 | i | nt | i | nt | nt | nt
SMILES | AmpC detergent | Pf growth 96h | Sm TGR block | AmpC no deterg | SARS PLP yeast | Pf growth 48h
Cc1cc(NC(=O)c2cc3n(n2)C(C(F)(F)F)CC(c2ccco2)N3)no1 (configuration not stated) | i | 10.4µM | i | i | i | nt
S=C(NCCCN1CCOCC1)Nc1ccc(Cl)c(Cl)c1 | i | 16.5µM | ? | i | i | i
N#Cc1ccc(CN2CCN(C(=O)c3cc(C4CC4)nn3-c3ccccc3)CC2)cc1 | i | ? | i | i | i | ?
COC(=O)c1ccccc1NC(=O)/C=C/c1ccco1 | i | i | 39.8µM | i | i | ?
OCC1(CC2CCCCO2)CCN(C/C=C/c2ccccc2)CC1 (configuration not stated) | i | i | i | i | i | 5.2µM
CCOC(=O)c1c(NC(=O)CC2SC(N)=NC2=O)sc2c1CCC(C)C2 (configuration not stated) | ? | i | i | i | i | ?
Cc1ccc(-n2ncc(C(=O)NCC3CCN(C4CCCC4)C3)c2C2CCN(C(=O)OC(C)(C)C)CC2)cc1 (configuration not stated) | i | ? | ? | i | i | ?
Cc1ccc(C(=O)Nc2cccc(C(F)(F)F)c2)cc1Nc1ncnc2nc[nH]c12 | i | 13µM | i | i | i | 13µM
COc1cc(OC)c(Nc2nc3ccc(C)cc3n3nnnc23)cc1Cl | i | nt | i | nt | nt | nt
Cc1ccc(CSCC(=O)Nc2cc(S(=O)(=O)N3CCOCC3)ccc2OC(C)C)cc1 | i | 6.57µM | i | i | i | 10.4µM
CN(CC(=O)Nc1ccc(Cl)c(C(F)(F)F)c1)C(=O)c1cc(-c2ccncc2)nc2ccccc12 | i | ? | i | i | i | 13µM
CC(C)CCn1c(=O)c2ccccc2n2c(CN3CCCC3)nnc12 | i | i | i | i[11.4 µM] | i | i
Cc1cc(C(C)(C)CC(C)(C)C)ccc1OCCOCC[N+](C)(C)Cc1ccccc1 | ? | 0.47µM | i | i | nt | 1.7µM
CCc1ccc(CNCCNCC(C)O)cc1 (configuration not stated) | ? | i | i | i | i | i
CCN1CCN(C(CNC(=O)c2ccc3c(c2)OCO3)c2cccnc2)CC1 (configuration not stated) | i | i | i | i | i | i
C[N+]1(CC#CC(O)(c2ccccc2)c2ccccc2)CCCC1 | ? | 5.2µM | i | i | i | ?
COc1cccc(CNC(=O)C2CCN(S(=O)(=O)c3c(C)nn(C)c3C)CC2)c1 | i | i | i | i | i | nt
CC(=O)C1=C(c2ccccc2)NC(=O)NC1c1ccc2c(c1)OCO2 (configuration not stated) | i | i | i | i | i | i
CSc1ccc(CCNC(=O)CCc2nnc3ccc(N4CCCC4)nn23)cc1 | i | 9.3µM | i | i | i | ?
Cn1c(N/N=C/c2cccs2)nc2c1c(=O)n(Cc1ccccc1)c(=O)n2C | i | ? | i | i | i | i
O=C(c1ccc(Cl)cc1)C1CCCN(Cc2cccc3ncccc23)C1 (configuration not stated) | i | ? | i | i | i | ?
